Where “and” joins values, the source holds several entries; their conditions need not be identical. Equal values may be shown once. Hit rate of the full screen: of about 5,500 compounds, about 2,000 (36%) were called active. About 18% were inconclusive and are not listed. Some of the results follow. Unmarked numbers belong to inactive results. No stated cut-off is given here; in the data, active means normalized growth mostly below about 0.91 (no sharp cut-off); inconclusive means no clear call, values can overlap the other calls; inactive means mostly above about 0.92.
Assay: chemical genetic growth profiling, strain panel (AID 1159580);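 further: tested at 20 µM; growth read once vehicle control cultures reached saturation at 30 °C; 1 = growth at the plate median or of vehicle wells; lower values mean less growth of the strain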
Conditions: growth OD

Structure (SMILES): O=C(O)c1cccnc1Nc1cccc(C(F)(F)F)c1
- normalized growth (S. cerevisiae deletion strains, locus YAL013W, strain DEP1, active compounds read low): 0.97
- normalized growth (S. cerevisiae deletion strains, locus YAL040C, strain CLN3, active compounds read low): 1.02
- normalized growth (S. cerevisiae deletion strains, locus YBR021W, strain FUR4, active compounds read low): 0.922
- normalized growth (S. cerevisiae deletion strains, locus YBR229C, strain ROT2, active compounds read low): 0.964
- normalized growth (S. cerevisiae deletion strains, locus YCL029C, strain bik1, active compounds read low): 0.944
- normalized growth (S. cerevisiae deletion strains, locus YCL061C, strain MRC1 (second series), active compounds read low): 1
- normalized growth (S. cerevisiae deletion strains, locus YDL035C, strain GPR1, active compounds read low): 0.984
- normalized growth (S. cerevisiae deletion strains, locus YDL074C, strain BRE1, active compounds read low): 0.999
- normalized growth (S. cerevisiae deletion strains, locus YDL101C, strain DUN1, active compounds read low): 0.981
- normalized growth (S. cerevisiae deletion strains, locus YDL134C, strain PPH21, active compounds read low): 0.946
- normalized growth (S. cerevisiae deletion strains, locus YDL185W, strain tfp1, active compounds read low): 0.896 (active)
- normalized growth (S. cerevisiae deletion strains, locus YDL192W, strain arf1, active compounds read low): 0.942
- normalized growth (S. cerevisiae deletion strains, locus YDR101C, strain arx1, active compounds read low): 0.967
- normalized growth (S. cerevisiae deletion strains, locus YDR150W, strain NUM1, active compounds read low): 0.975
- normalized growth (S. cerevisiae deletion strains, locus YDR162C, strain NBP2, active compounds read low): 0.968
- normalized growth (S. cerevisiae deletion strains, locus YDR318W, strain mcm21, active compounds read low): 0.953
- normalized growth (S. cerevisiae deletion strains, locus YDR363W, strain ESC2, active compounds read low): 1
- normalized growth (S. cerevisiae deletion strains, locus YDR388W, active compounds read low): 0.941
- normalized growth (S. cerevisiae deletion strains, locus YDR502C, strain sam2, active compounds read low): 0.963
- normalized growth (S. cerevisiae deletion strains, locus YEL061C, strain CIN8, active compounds read low): 0.972
- normalized growth (S. cerevisiae deletion strains, locus YER002W, strain NOP16, active compounds read low): 0.973
- normalized growth (S. cerevisiae deletion strains, locus YER110C, active compounds read low): 0.954
- normalized growth (S. cerevisiae deletion strains, locus YER155C, strain BEM2, active compounds read low): 0.931
- normalized growth (S. cerevisiae deletion strains, locus YER167W, strain BCK2, active compounds read low): 0.957
- normalized growth (S. cerevisiae deletion strains, locus YGL078C, strain dbp3, active compounds read low): 0.943
- normalized growth (S. cerevisiae deletion strains, locus YGL086W, strain mad1, active compounds read low): 0.963
- normalized growth (S. cerevisiae deletion strains, locus YGL248W, strain PDE1, active compounds read low): 0.989
- normalized growth (S. cerevisiae deletion strains, locus YGR135W, strain pre9, active compounds read low): 0.95
- normalized growth (S. cerevisiae deletion strains, locus YGR229C, strain SMI1, active compounds read low): 0.978
- normalized growth (S. cerevisiae deletion strains, locus YGR252W, strain gcn5, active compounds read low): 0.911
- normalized growth (S. cerevisiae deletion strains, locus YHR030C, strain SLT2, active compounds read low): 0.949
- normalized growth (S. cerevisiae deletion strains, locus YHR079C, strain IRE1 (second series), active compounds read low): 0.942
- normalized growth (S. cerevisiae deletion strains, locus YHR094C, strain hxt1, active compounds read low): 0.941
- normalized growth (S. cerevisiae deletion strains, locus YHR129C, strain ARP1, active compounds read low): 0.953
- normalized growth (S. cerevisiae deletion strains, locus YHR200W, strain rpn10, active compounds read low): 0.945
- normalized growth (S. cerevisiae deletion strains, locus YIL066C, strain RNR3, active compounds read low): 0.973
- normalized growth (S. cerevisiae deletion strains, locus YIL073C, strain SPO22, active compounds read low): 0.954
- normalized growth (S. cerevisiae deletion strains, locus YIL125W, strain kgd1, active compounds read low): 0.919 (active)
- normalized growth (S. cerevisiae deletion strains, locus YIR030C, strain dcg1, active compounds read low): 0.939
- normalized growth (S. cerevisiae deletion strains, locus YJL095W, strain BCK1, active compounds read low): 0.996
- normalized growth (S. cerevisiae deletion strains, locus YJL134W, strain LCB3, active compounds read low): 0.953
- normalized growth (S. cerevisiae deletion strains, locus YJL168C, strain set2, active compounds read low): 0.941
- normalized growth (S. cerevisiae deletion strains, locus YJL187C, strain SWE1 (second series), active compounds read low): 1
- normalized growth (S. cerevisiae deletion strains, locus YJR043C, strain POL32, active compounds read low): 0.991
- normalized growth (S. cerevisiae deletion strains, locus YJR075W, strain HOC1, active compounds read low): 0.981 and 1.02
- normalized growth (S. cerevisiae deletion strains, locus YKL009W, strain mrt4, active compounds read low): 0.944
- normalized growth (S. cerevisiae deletion strains, locus YKL068W, active compounds read low): 0.912 (active)
- normalized growth (S. cerevisiae deletion strains, locus YKL085W, strain MDH1 (second series), active compounds read low): 0.916 (active)
- normalized growth (S. cerevisiae deletion strains, locus YKL085W, strain MDH1, active compounds read low): 0.916 (active)
- normalized growth (S. cerevisiae deletion strains, locus YKL190W, strain CNB1, active compounds read low): 0.979
- normalized growth (S. cerevisiae deletion strains, locus YKR001C, strain vps1, active compounds read low): 0.949
- normalized growth (S. cerevisiae deletion strains, locus YLR039C, strain RIC1, active compounds read low): 0.966
- normalized growth (S. cerevisiae deletion strains, locus YLR058C, strain SHM2, active compounds read low): 0.969
- normalized growth (S. cerevisiae deletion strains, locus YLR102C, strain apc9, active compounds read low): 0.938
- normalized growth (S. cerevisiae deletion strains, locus YLR262C, strain YPT6, active compounds read low): 0.975
- normalized growth (S. cerevisiae deletion strains, locus YLR268W, strain sec22, active compounds read low): 0.978
- normalized growth (S. cerevisiae deletion strains, locus YLR330W, strain CHS5, active compounds read low): 0.943
- normalized growth (S. cerevisiae deletion strains, locus YLR342W, strain FKS1 (second series), active compounds read low): 0.936
- normalized growth (S. cerevisiae deletion strains, locus YLR371W, strain rom2, active compounds read low): 0.951
- normalized growth (S. cerevisiae deletion strains, locus YLR418C, strain cdc73, active compounds read low): 0.909
- normalized growth (S. cerevisiae deletion strains, locus YML016C, strain PPZ1, active compounds read low): 0.967
- normalized growth (S. cerevisiae deletion strains, locus YML032C, strain rad52, active compounds read low): 0.966
- normalized growth (S. cerevisiae deletion strains, locus YML124C, strain tub3, active compounds read low): 0.933 (active)
- normalized growth (S. cerevisiae deletion strains, locus YMR078C, strain ctf18, active compounds read low): 0.945
- normalized growth (S. cerevisiae deletion strains, locus YMR223W, strain ubp8, active compounds read low): 0.958
- normalized growth (S. cerevisiae deletion strains, locus YMR263W, strain SAP30, active compounds read low): 0.973
- normalized growth (S. cerevisiae deletion strains, locus YMR307W, strain GAS1, active compounds read low): 0.881
- normalized growth (S. cerevisiae deletion strains, locus YNL067W, strain RPL9B, active compounds read low): 1.02
- normalized growth (S. cerevisiae deletion strains, locus YNL153C, strain GIM3, active compounds read low): 0.991
- normalized growth (S. cerevisiae deletion strains, locus YNL175C, strain NOP13, active compounds read low): 0.981
- normalized growth (S. cerevisiae deletion strains, locus YNL197C, strain WHI3, active compounds read low): 1
- normalized growth (S. cerevisiae deletion strains, locus YNL224C, strain SQS1, active compounds read low): 0.969
- normalized growth (S. cerevisiae deletion strains, locus YNL233W, strain BNI4, active compounds read low): 0.988
- normalized growth (S. cerevisiae deletion strains, locus YNL250W, strain rad50, active compounds read low): 0.9
- normalized growth (S. cerevisiae deletion strains, locus YNL271C, strain bni1, active compounds read low): 0.916 (active)
- normalized growth (S. cerevisiae deletion strains, locus YNL298W, strain CLA4, active compounds read low): 0.942
- normalized growth (S. cerevisiae deletion strains, locus YNL307C, strain MCK1, active compounds read low): 0.937
- normalized growth (S. cerevisiae deletion strains, locus YNL322C, strain KRE1, active compounds read low): 0.969 and 1.02
- normalized growth (S. cerevisiae deletion strains, locus YNR052C, strain pop2, active compounds read low): 0.949
- normalized growth (S. cerevisiae deletion strains, locus YOL006C, strain TOP1, active compounds read low): 0.99
- normalized growth (S. cerevisiae deletion strains, locus YOL012C, strain htz1): 1.13
- normalized growth (S. cerevisiae deletion strains, locus YOL147C, strain pex11, active compounds read low): 0.935
- normalized growth (S. cerevisiae deletion strains, locus YOR061W, strain CKA2, active compounds read low): 0.974
- normalized growth (S. cerevisiae deletion strains, locus YOR069W, strain VPS5, active compounds read low): 0.956
- normalized growth (S. cerevisiae deletion strains, locus YOR083W, strain WHI5 (second series), active compounds read low): 0.992
- normalized growth (S. cerevisiae deletion strains, locus YOR136W, strain idh2, active compounds read low): 0.98
- normalized growth (S. cerevisiae deletion strains, locus YOR144C, strain elg1, active compounds read low): 0.944
- normalized growth (S. cerevisiae deletion strains, locus YOR184W, strain ser1, active compounds read low): 0.968
- normalized growth (S. cerevisiae deletion strains, locus YOR316C, strain cot1, active compounds read low): 0.931
- normalized growth (S. cerevisiae deletion strains, locus YPL055C, strain LGE1, active compounds read low): 1.04 and 1.01
- normalized growth (S. cerevisiae deletion strains, locus YPR119W, strain clb2, active compounds read low): 0.934
- normalized growth (S. cerevisiae deletion strains, locus YPR141C, strain kar3, active compounds read low): 0.895 (active)
- normalized growth (S. cerevisiae deletion strains, locus YPR163C, strain tif3, active compounds read low): 0.95
- normalized growth (S. cerevisiae deletion strains, locus YPR167C, strain met16, active compounds read low): 0.938
- normalized growth (S. cerevisiae deletion strains, strain wtn01, active compounds read low): 0.957
- normalized growth (S. cerevisiae strains, strain wild type, active compounds read low): 0.981

Source: PubChem BioAssay AID1159580 (chemical genetic matrix, 2015)
